The values that follow come from PubChem BioAssay AID1813 (Broad Institute, 2009).

Out of some 300,000 compounds screened, about 2,500 (0.83%) were called active. No stated cut-off is given here; in the data, active means inhibition above about 60%; inconclusive means no clear call, values can overlap the other calls; inactive means below that. For the sample, actives were picked, then their nearest neighbours and some compounds at random.

The test in a line: MLPCN primary screen, SNCA 5' untranslated region (AID 1813).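 Further: H4 neuroglioblastoma cells stably carrying SNCA 5'UTR luciferase fusion; 0% = DMSO wells and 100% = positive control.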 Particulars: alpha-synuclein 5'UTR reporter, inhibitor activity; active compounds read high; tested at 7.5 µM.
As to `Oc1c(Cl)cc(Cl)c(Cl)c1Cc1c(O)c(Cl)cc(Cl)c1Cl`, the inhibition is 77.3% (active).

With `Nc1nc(Nc2ccccc2F)nc(NC2CCCCC2)c1[N+](=O)[O-]`, the inhibition is 30.2% (inactive).

`CCCCCCCCn1c2c(c(=N)c3c1CCC3)CCCC2`: the inhibition is 101% (active).

Take `COc1ccc(-c2cc(=O)oc3cc(OCC(=O)N[C@@H](Cc4c[nH]c5ccccc45)C(=O)O)ccc23)cc1`: the inhibition is 9.25% (inactive).

Consider `COc1ccc(Nc2cc(C)nc(-n3nc(C)cc3C)n2)cc1`, for which the inhibition was 92.8% (active).

On to `COc1ccc(N2CCN(C(=O)CNC(=O)c3ccc(Br)o3)CC2)cc1`, for which the inhibition is 0.266% (inactive).

With `Cc1c(C(=O)N2CCCc3ccccc32)sc2nc(-c3ccccc3)cn12`, the inhibition is -83.5% (inactive).

Turning to `COc1c(C)c2c(c(O)c1C/C=C(\C)CCC(=O)O)C(=O)OC2`, the inhibition was 76.6% (active).

Take `Cc1cc(C(=O)CCl)c(C)n1CC1COc2ccccc2O1` (stereo not drawn): the inhibition is 21.1% (inactive).

`COC(=O)COc1cccc2c(=O)n(CC(=O)NCc3ccccc3)ccc12`: the inhibition was -24.3% (inactive).

Consider `CC1(c2ccc(Cl)cc2)NC(=O)N(CC(=O)c2ccc3c(c2)OCO3)C1=O` (stereo not drawn), for which the inhibition was -7.93% (inactive).

As for `COC(=O)c1scc(C)c1NC(=O)CSc1ccc(Cl)cc1`, the inhibition is 14.7% (inactive).

`Cc1nc2ccccc2c(=O)n1-c1ccc(F)c(NC(=O)c2cccs2)c1`: the inhibition was 9.3% (inactive).

In the case of `CC(=O)NNC(=O)c1csc(Cc2c(Cl)sc3ccc(Cl)cc23)n1`, the inhibition was 67.1% (active).

Consider `Cc1ccc(-c2cc(=O)c3ccc(Cl)cc3[nH]2)cc1`, for which the inhibition was -19.2% (inactive).

On to `CN(C)c1nc(N)nc(CSc2ccccn2)n1`, for which the inhibition is -19.1% (inactive).

On to `Cc1ccccc1-c1ccc(Nc2ccc(C(=O)N3CCOCC3)cc2)nn1`, for which the inhibition is 10.1% (inactive).

As to `CCOc1ccc(S(=O)(=O)N/N=C(\C)c2ccc(Cl)c(Cl)c2Cl)cc1`, the inhibition is 2.56% (inactive).

As to `CCc1nc2cccnc2n1-c1ccc(C(=O)O)cc1`, the inhibition is -14.6% (inactive).

For the compound `COc1ccc(Br)c2c1C(=O)CC2`, the inhibition is 8.26% (inactive).

For `Cc1ccc2nc(SC(C)C(=O)NCc3ccco3)[nH]c2c1` (stereo not drawn), the inhibition was 30% (inactive).

`COc1ccc(Cl)cc1-n1c(=S)sc2c(=O)n(-c3ccc(F)cc3)c(SCC(=O)O)nc21`: the inhibition is 14.1% (inactive).

`c1c2c(cc3sc(N4CCCCC4)nc13)OCCO2`: the inhibition is 107% (active).

On to `CC1=NNC(=O)C1Cc1c(Cl)cccc1Cl` (stereo not drawn), for which the inhibition was 27% (inactive).

As for `CC(C)n1c(CN2CCN(Cc3ccccc3)CC2)nc2ccccc21`, the inhibition was 9.23% (inactive).

In the case of `CC(C)CN(C(=O)c1ccc2c(c1)OCO2)C1CCS(=O)(=O)C1` (stereo not drawn), the inhibition is -8.68% (inactive).

For the compound `Cc1c(Cl)c([N+](=O)[O-])nn1Cc1ccc(C(=O)N/N=C\c2cc(Cl)ccc2O)o1`, the inhibition was 81.2% (active).

With `CCCOc1cccc(C(=O)Nc2nnn(CCC)n2)c1`, the inhibition is -87.6% (inactive).

Turning to `CCCCN(C)CCNC(=O)CSCc1ccc(C)cc1`, the inhibition was 0.318% (inactive).

With `CCCCCc1ccc(-c2ccc(OCC)cc2)nc1`, the inhibition is 79.7% (active).

For the compound `O=C(N/N=C/c1ccoc1)c1ccc(Cl)cc1Cl`, the inhibition is -0.701% (inactive).

Consider `c1ccc(NCc2cccc3ccccc23)nc1`, for which the inhibition was 19.1% (inactive).

On to `Cc1ccc(S(=O)(=O)N/N=C(\c2ccccc2)C2CC2)cc1`, for which the inhibition is -11.6% (inactive).

`Cc1ccc(-c2cc(=O)c3ccc(F)cc3[nH]2)cc1`: the inhibition was -68.9% (inactive).

Turning to `O=C(OCC(=O)c1cccs1)C1=COCCO1`, the inhibition was -103% (inactive).

In the case of `Cc1ccc(C(=O)Nc2nnc(C3=COCCO3)o2)cc1C`, the inhibition is -10.3% (inactive).

Consider `COCCCn1c(SCC(=O)NC2CCCC2)nnc1-c1ccccc1`, for which the inhibition is 4.11% (inactive).

With `O=C(CN1CCOCC1)Nc1cccc([N+](=O)[O-])c1`, the inhibition is 1.99% (inactive).

As to `Cc1ccccc1NC(=O)CCNS(=O)(=O)c1ccc2[nH]c(=O)oc2c1`, the inhibition is 6.01% (inactive).

In the case of `C/C(=N\NC(=O)c1ccccc1F)c1ccccn1`, the inhibition is 83% (active).

On to `Cc1nc2cccnc2nc1C`, for which the inhibition is -3.08% (inactive).

`COc1cc(OC)cc(C(=O)NC2CCN(C(=O)N3c4ccccc4Sc4ccccc43)CC2)c1`: the inhibition was 47.3% (inactive).

Turning to `COCCC(=O)N1CCC(Oc2ccc(C(=O)NCc3ccon3)cc2)CC1`, the inhibition was -4.68% (inactive).

Regarding `COc1ccc(C/C(C)=N/NC(=O)c2ccncc2)cc1`, the inhibition was 6.51% (inactive).

In the case of `CCOC(=O)c1cnc(-n2nc(C)cc2C)nc1NNc1cc(C)nc(-c2ccccc2)n1`, the inhibition was 105% (active).

Consider `Cc1ccc(OCC(=O)Nc2ccccc2Sc2ccc(Cl)cc2)c([N+](=O)[O-])n1`, for which the inhibition is 4.28% (inactive).

For `CC1CN/C(=C\C(=O)c2ccc(Br)cc2)C(=O)N1` (stereo not drawn), the inhibition was 62% (active).

In the case of `CCCCCN(C(=O)NC(=O)Nc1cccc(C)c1C)S(C)(=O)=O`, the inhibition is -23.1% (inactive).

Take `Cc1ccc2[nH]c(=O)c(CN(C)S(=O)(=O)c3cccc4nonc34)cc2c1`: the inhibition was -5.89% (inactive).

Take `CC(=O)Nc1nonc1-c1nc2ccccc2n1Cc1ccccn1`: the inhibition was 19% (inactive).

For the compound `Cc1ccc(CNC(=O)c2ccc3c(c2)S(=O)(=O)c2ccccc2C3=O)cc1`, the inhibition is 5.46% (inactive).

For `O=C(NCCCCCCCCCNC(=O)C(F)(F)F)C(F)(F)F`, the inhibition was 9.8% (inactive).

For `CN(C)c1ccc(/C=N\S(=O)(=O)c2ccccc2)cc1`, the inhibition is -6.91% (inactive).

With `OCCN1CCN(C(=S)c2ccc(-c3ccccc3)cc2)CC1`, the inhibition is 88% (active).

As to `Cc1cccc(-[n+]2c(-c3cccc(Br)c3)[nH]c3nc4ccccc4nc32)c1`, the inhibition is 73.9% (active).

Take `Cc1cc(C(=O)Cn2cnc3cc([N+](=O)[O-])ccc3c2=O)c(C)n1CC1CCCO1` (stereo not drawn): the inhibition was -21.1% (inactive).

For the compound `Cc1onc(-c2ccccc2Cl)c1C(=O)NCCn1ccc2ccccc21`, the inhibition is 29.7% (inactive).

For `Cc1c(NC(=O)c2c([N+](=O)[O-])cnn2C)c(=O)n(-c2ccccc2)n1C`, the inhibition was 3.28% (inactive).

Turning to `O=C(NC1CCCC1)C(c1ccc(N2CCOCC2)cc1)N(C(=O)c1ccco1)c1ccccc1F` (stereo not drawn), the inhibition is -5.34% (inactive).

For `CCCCCOc1ccc(/C=C/C(=O)NCCc2nc3ccccc3[nH]2)cc1OC`, the inhibition is 14.1% (inactive).

As to `FC(F)(F)c1cnc(Oc2ccccc2-c2nnc(-c3ccc(Cl)cc3)o2)c(Cl)c1`, the inhibition was -1.16% (inactive).

With `COc1ccc(N2CCN(C(=O)[C@@H](NC(=O)c3cc(OC)cc(OC)c3)C(C)C)CC2)cc1`, the inhibition was 5.14% (inactive).

Regarding `Cc1csc2nc(O)c(C(=O)NCCN3CCOCC3)c(=O)n12`, the inhibition was 0.0631% (inactive).

Turning to `O=C(NCCc1ccccc1)C(=O)NCC1OCCN1S(=O)(=O)c1cccs1` (stereo not drawn), the inhibition was 2.43% (inactive).

As for `COc1ccc(C2CC(=O)Nc3cc(C)c(C)cc32)c(OC)c1OC` (stereo not drawn), the inhibition was 22.4% (inactive).

Regarding `CC12CCC(C(=O)N(c3cccc(Cl)c3)C1=O)C2(C)C` (stereo not drawn), the inhibition was 15.6% (inactive).

With `Cc1cc(OC(=O)c2ccc(OC(C)C)cc2)c([N+](=O)[O-])c(=O)[nH]1`, the inhibition is -3.29% (inactive).

Regarding `CCOC(=O)c1cnc(-n2nc(C)cc2C)nc1Nc1cccc(C(C)=O)c1`, the inhibition was 17.6% (inactive).

Regarding `O=C(NCCOc1cccnc1)c1ccc(OC2CCN(Cc3ccccn3)CC2)cc1`, the inhibition was 95.3% (active).

For the compound `CCOC(=O)c1c(C)[nH]c(C)c1S(=O)(=O)N(C)CC(=O)Nc1ccccc1C`, the inhibition is 23% (inactive).

Take `Clc1ccc(-c2cc(-c3ccccn3)on2)c(Cl)c1`: the inhibition was 108% (active).

In the case of `Cc1oc2c(F)c(F)c(F)c(F)c2c1S(=O)(=O)Nc1cccc(C(F)(F)F)c1`, the inhibition was 17.3% (inactive).

Consider `COc1ccccc1NC(=O)C1=C(C)Nc2nc3ccccc3n2C1c1cccs1` (stereo not drawn), for which the inhibition was 106% (active).

As to `O=c1c2ccccc2nc2n1C1(CCCCC1)Cc1ccccc1-2`, the inhibition is 0.0175% (inactive).

Turning to `COc1ccccc1N=Cc1c(O)c2ccccc2oc1=O`, the inhibition is 3.79% (inactive).

`Cc1ccc(CN2CCN(Cc3ccc4ncccc4c3)CC2CCO)cc1` (stereo not drawn): the inhibition is -3.25% (inactive).

Regarding `O=c1[nH]c(NCCO)nnc1Cc1ccc(Cl)cc1`, the inhibition was 6.74% (inactive).

On to `CSCc1nnc(NC(=O)c2ccc(S(=O)(=O)N3CCCCC3C)cc2)o1` (stereo not drawn), for which the inhibition was 14.5% (inactive).

Take `CCOc1cc(NC(=O)c2ccccc2C(=O)O)c(OCC)cc1NC(=O)c1ccccc1F`: the inhibition is 11.7% (inactive).

With `CC1CCCCN1S(=O)(=O)c1ccc(C(=O)Nc2nnc(-c3cccs3)o2)cc1` (stereo not drawn), the inhibition is 89.9% (active).

Turning to `Cc1nn(C)c(C)c1CN(C(=O)CCc1nnc(Cc2c[nH]c3ccccc23)o1)C(C)C`, the inhibition was 13.9% (inactive).

Take `Cc1cc(N/N=C\c2ccc(Br)cc2)nc(-n2nc(C)cc2C)n1`: the inhibition is 25% (inactive).

In the case of `COc1ccc(CCNC(=O)CN(C)S(=O)(=O)c2ccc3nc(C)sc3c2)cc1OC`, the inhibition is -0.864% (inactive).

Consider `CC(C)(C)c1ccc(C(=O)NCc2ccco2)cc1`, for which the inhibition is -180% (inactive).

With `Cc1ccc(CS(=O)(=O)c2ncc(Cl)c(C(=O)Nc3nnc(C)s3)n2)cc1`, the inhibition is -37.4% (inactive).

With `COc1ccc(/C=C2\SC(=S)N(CCCC(=O)NC3CCCC3)C2=O)cc1OC`, the inhibition is 83.7% (active).

For `Nc1ccc2nn(-c3ccc(Cl)cc3)nc2c1`, the inhibition was -27.3% (inactive).

With `CN(CC(=O)O)S(=O)(=O)c1ccc2oc3ccccc3c2c1`, the inhibition was -11.7% (inactive).

Regarding `CN1CCCC(OC(=O)COc2ccc(Br)cc2)C1` (stereo not drawn), the inhibition was 4.45% (inactive).

On to `COC(=O)C1(C)NC(c2ccccc2OC)C2C(=O)N(c3ccccc3)C(=O)C21` (stereo not drawn), for which the inhibition was 0.536% (inactive).

For `CC(=NCc1ccco1)c1c(C(F)(F)F)[nH]n(-c2nc3ccccc3s2)c1=O`, the inhibition was -117% (inactive).

Turning to `Cc1cn(C2C=CC(CO)O2)c(=O)[nH]c1=O` (stereo not drawn), the inhibition is -0.0254% (inactive).

In the case of `Cc1ccc(CC(=O)N(C)CC(=O)N(CC(C)C)c2c(N)n(CC(C)C)c(=O)[nH]c2=O)cc1C`, the inhibition is 15% (inactive).
